In PubChem BioAssay (NCATS):
Records with an inconclusive call do not appear. The source made the active and inactive calls. Calls come from the whole dose curve; as a rule, active = well fitted curve in the direction sought with a large enough effect; inconclusive = small, poorly fitted or top-dose-only effect, or another doubt; inactive = no such curve, though single readings can be large; an effect the other way counts as inactive or inconclusive.

What was measured:
[1] = NS1 protein of Zika virus - qHTS assay to identify small molecule inhibitors in human HEK 293 cells (AID 1347053); note: series mostly up to about 46 µM; nearly all actives have a fitted effect of over 55% in size
Outline: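 Following 20 h seeding, HEK 293 cells took compound, then 1 h later ZIKV MR766 (MOI = 0.5). Incubation ran 24 h at 37 C before TR-FRET detection of NS1; a drop in signal indicates inhibition.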

[2] = qHTS of pediatric cancer cell lines to identify multiple opportunities for drug repurposing: Primary screen for TC32 cells (AID 1347089); note: nearly all actives have a fitted effect of over 60% in size
Outline: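 Luminescent ATP read-out (CellTiter-Glo) of metabolically active TC32 cells after 48 h exposure. Concentration-response curves came from 11-point (MIPE, 0.78 nM–46 µM) or 8-point (NPC, 0.59 nM–46 µM) primary titrations; follow-up used 11 points.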

[3] = qHTS of pediatric cancer cell lines to identify multiple opportunities for drug repurposing: Primary screen for DAOY cells (AID 1347090); note: series mostly up to about 46 µM; nearly all actives have a fitted effect of over 55% in size
Outline: (§1)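 Cell viability, CellTiter-Glo luminescence; 500-1,000 cells/well, 8- or 11-point titration, 48 h compound exposure at 37 degrees C, 5% CO2. Controls: DMSO neutral, bortezomib 2.3 µM final as positive.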

[4] = qHTS of pediatric cancer cell lines to identify multiple opportunities for drug repurposing: Primary screen for SJ-GBM2 cells (AID 1347091)
Outline: as §1

[5] = qHTS of pediatric cancer cell lines to identify multiple opportunities for drug repurposing: Primary screen for A673 cells (AID 1347092); note: nearly all actives have a fitted effect of over 45% in size
Outline: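 Cell viability of A673 measured by CellTiter-Glo ATP luminescence after 48 hours compound exposure. Dilution series spanned 0.78 nM to 46 µM (MIPE, 11-point) or 0.59 nM to 46 µM (NPC, 8-point); bortezomib 2.3 uM positive control.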

[6] = qHTS of pediatric cancer cell lines to identify multiple opportunities for drug repurposing: Primary screen for SK-N-MC cells (AID 1347093); note: series mostly up to about 46 µM
Outline: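 Metabolically active cells were quantified by ATP-dependent luminescence (CellTiter-Glo, 15 min at room temperature) following 48 h treatment. Cells had been plated at 500-1,000 per well and settled for 5 h beforehand.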

[7] = qHTS of pediatric cancer cell lines to identify multiple opportunities for drug repurposing: Primary screen for BT-37 cells (AID 1347094); note: series mostly up to about 57 µM
Outline: (§2)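 Primary screen of approved and investigational compounds on cells in growth media at 37 degrees C, 5% CO2. MIPE set at 11-point and NPC set at 8-point dilutions; viability scored by ATP-based luminescence at 48 hours.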

[8] = qHTS of pediatric cancer cell lines to identify multiple opportunities for drug repurposing: Primary screen for NB-EBc1 cells (AID 1347095)
Outline: as §2

[9] = qHTS of pediatric cancer cell lines to identify multiple opportunities for drug repurposing: Primary screen for U-2 OS cells (AID 1347096); note: nearly all actives have a fitted effect of over 50% in size
Outline: (§3)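 Cells (500-1,000/well) rested 5 h, then received compounds for 48 h; metabolically active cells were measured by CellTiter-Glo luminescence. Final concentrations spanned up to 46 µM (MIPE, 11-point) or 0.59 nM-46 µM (NPC, 8-point) in primary screens, 11-point in follow-ups.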

[10] = qHTS of pediatric cancer cell lines to identify multiple opportunities for drug repurposing: Primary screen for Saos-2 cells (AID 1347097); note: nearly all actives have a fitted effect of over 40% in size
Outline: as §2

[11] = qHTS of pediatric cancer cell lines to identify multiple opportunities for drug repurposing: Primary screen for SK-N-SH cells (AID 1347098); note: nearly all actives have a fitted effect of over 65% in size
Outline: as §3

[12] = qHTS of pediatric cancer cell lines to identify multiple opportunities for drug repurposing: Primary screen for NB1643 cells (AID 1347099); note: nearly all actives have a fitted effect of over 50% in size
Outline: as §2

[13] = qHTS of pediatric cancer cell lines to identify multiple opportunities for drug repurposing: Primary screen for LAN-5 cells (AID 1347100)
Outline: as §3

[14] = qHTS of pediatric cancer cell lines to identify multiple opportunities for drug repurposing: Primary screen for BT-12 cells (AID 1347101); note: nearly all actives have a fitted effect of over 25% in size
Outline: as §3

[15] = qHTS of pediatric cancer cell lines to identify multiple opportunities for drug repurposing: Primary screen for Rh18 cells (AID 1347102); note: nearly all actives have a fitted effect of over 65% in size
Outline: as §3

[16] = qHTS of pediatric cancer cell lines to identify multiple opportunities for drug repurposing: Primary screen for OHS-50 cells (AID 1347103); note: nearly all actives have a fitted effect of over 40% in size
Outline: as §3

[17] = qHTS of pediatric cancer cell lines to identify multiple opportunities for drug repurposing: Primary screen for RD cells (AID 1347104); note: nearly all actives have a fitted effect of over 55% in size
Outline: as §2

[18] = qHTS of pediatric cancer cell lines to identify multiple opportunities for drug repurposing: Primary screen for MG 63 (6-TG R) cells (AID 1347105); note: nearly all actives have a fitted effect of over 50% in size
Outline: as §2

[19] = qHTS of pediatric cancer cell lines to identify multiple opportunities for drug repurposing: Primary screen for control Hh wild type fibroblast cells (AID 1347106);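 note: series mostly up to about 46 µM; a drop in luminescence marks cytotoxicity and a rise apparent proliferation; nearly all actives have a fitted effect of over 55% in size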
Outline: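 Viability after 48 h compound treatment at 37C, 500-1,000 cells/well, read as ATP luminescence with CellTiter-Glo. Primary screens used 11-point (MIPE, 0.78 nM-46 µM) or 8-point (NPC, 0.59 nM-46 µM) final concentrations; follow-up screens used 11-point dilutions.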

[20] = qHTS of pediatric cancer cell lines to identify multiple opportunities for drug repurposing: Primary screen for Rh30 cells (AID 1347107); note: series mostly up to about 46 µM; nearly all actives have a fitted effect of over 75% in size
Outline: as §3

Measured: Potency

Cc1c(C(=O)NCCO)[n+](=O)c2ccccc2n1[O-]
inactive: all assays above

Cc1c(N(C)C)c(=O)n(-c2ccccc2)n1C
inactive: all assays above

CC(C)CCOC(=O)c1ccc(N(C)C)cc1
not listed: [16]
inactive: all other assays above

COc1ccc(C(=O)N2CCN(CC(=O)N3CCOCC3)CC2)cc1
not listed: [19]
inactive: all other assays above

CN1CCCN=C1COC(=O)C(O)(c1ccccc1)C1CCCCC1 (centres undefined)
not listed: [17] | [18] | [19]
inactive: all other assays above

Cc1ncc(CO)c(CN)c1O
inactive: all assays above

Cc1ccc(S(=O)(=O)NC(=O)NC2CCCCCCC2)cc1
inactive: all assays above

CCc1nnc(NS(=O)(=O)c2ccc(N)cc2)s1
not listed: [18]
inactive: all other assays above
